# In the library only some 3.2% were active in any assay of this set; here they are far more common.
# HDAC3 inhib: HDAC3 deacetylase inhibitors, primary screen, biochemical, fluorescence, cell-free homogeneous | Histone deacetylase 3 (Homo sapiens), O15379 | recombinant HDAC3, fluorogenic peptide/trypsin coupled | inhibition, % at 8.3 µM | 320,000 tested, 0.15% active; in the data active means inhibition above about 26%, passing the limit was not always enough
# ANO1 block: TMEM16A chloride channel inhibitors, primary screen, cell-based, HTS; Anoctamin-1 (Mus musculus), Q8BHY3; HEK293 TMEM16A/YFP iodide influx fluorescence, ionomycin; normalized B-score (activity score, 25-100; higher = stronger inhibition) at 10 µM; 310,000 tested, 1.2% active;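 active means ratio plate-corrected score three or more library SD toward inhibition, starting fluorescence score within five deviations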;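 further: score derived from kinetic fluorescence span divided by baseline fluorescence per well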
# TMEM16A act: TMEM16A chloride channel activators or potentiators, primary screen, cell-based, HTS | Anoctamin-1 (Mus musculus), Q8BHY3 | HEK293 TMEM16A/YFP-H148Q/I152L, iodide quench fluorescence; active compounds read low | B-score at 10 µM | 340,000 tested, 0.3% active;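 active means fluorescence-ratio B-score plate-corrected deviation score at least 3 library SD below zero, with starting fluorescence score within 5 deviations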;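 further: channel opened by trigger with iodide after compound preincubation; score built on the fluorescence ratio of max minus min over baseline; more negative score means more quench and so TMEM16A activation or potentiation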
# CHT PAM: CHT positive allosteric modulators, primary screen, cell-based, membrane potential dye, choline EC20; High affinity choline transporter 1 (Homo sapiens), Q9GZV3; CHT-expressing cells; active compounds read high; LV-AA mutant CHT in HEK293 cells; B-score at 10 µM; 310,000 tested, 0.49% active; AID 488977, 2010;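 active means initial fluorescence not abnormally high and integrated response B-score, plate-corrected, over 3 SD above library mean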
# Target sequence (Q9GZV3 whole entry, looked up): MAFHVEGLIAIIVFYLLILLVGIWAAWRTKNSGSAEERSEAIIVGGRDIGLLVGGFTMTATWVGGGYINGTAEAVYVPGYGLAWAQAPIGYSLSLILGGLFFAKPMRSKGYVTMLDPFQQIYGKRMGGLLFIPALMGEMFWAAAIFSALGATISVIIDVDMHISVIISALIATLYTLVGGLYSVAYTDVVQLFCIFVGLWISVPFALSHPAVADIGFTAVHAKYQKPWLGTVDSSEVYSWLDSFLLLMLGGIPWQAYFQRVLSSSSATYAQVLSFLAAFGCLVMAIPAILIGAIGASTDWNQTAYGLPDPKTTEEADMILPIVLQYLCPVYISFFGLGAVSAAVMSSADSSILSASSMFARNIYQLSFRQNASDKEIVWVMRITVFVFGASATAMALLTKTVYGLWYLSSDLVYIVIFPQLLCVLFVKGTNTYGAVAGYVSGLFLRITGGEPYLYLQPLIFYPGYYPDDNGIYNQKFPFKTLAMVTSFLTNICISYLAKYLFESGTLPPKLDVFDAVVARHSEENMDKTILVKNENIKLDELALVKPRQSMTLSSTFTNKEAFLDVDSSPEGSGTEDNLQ
# CHT block: inhibitors of human choline transporter CHT | High affinity choline transporter 1 (Homo sapiens), Q9GZV3 | CHT-expressing cells, membrane potential dye, choline response; active compounds read low | B-score at 10 µM | 310,000 tested, 0.86% active | AID 488975, 2010;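 active means B-score over 3 SD under the library average, and starting fluorescence ratio not unusually high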;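 further: choline stimulus applied at its EC90 after an EC20 pre-addition; B-score computed on integrated fluorescence ratio after choline addition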
# PHOSPHO1 block: PubChem AID 1565 | Phosphoethanolamine/phosphocholine phosphatase (Homo sapiens), Q8TCT1 | recombinant PHOSPHO1, absorbance phosphatase assay | inhibition, % at 13.3 µM | 290,000 tested, 1.1% active; in the data active means inhibition above about 60%
# Numbers without * were called inactive; i = inactive; ? = inconclusive; . = no result shown.
SMILES,HDAC3 inhib,ANO1 block,TMEM16A act,CHT PAM,CHT block,PHOSPHO1 block
C/C(=N\NC(=O)Cn1nc(C)c(Br)c1C)c1cccs1,-0.3,i,i,i,i,16.3
COc1cc(N=c2ssnc2Cl)c(OC)cc1Cl,0.6,i,i,i,i,91.3*
CC(=O)NC(=S)Nc1sc2c(c1C#N)CCCCC2,.,.,i,.,.,11.2
CC(C)C(=O)N(c1cc2sc(=O)oc2c2ccccc12)S(=O)(=O)c1cccs1,-3.8,i,i,i,i,92.1*
C/C=C/c1ccc(OCC(=O)N(C)CC(=O)Nc2ccc(F)cc2)c(OC)c1,1.1,i,i,i,i,.
O=C(c1ccccc1)n1nnc2ccccc21,96.2*,i,i,i,i,-21.8
Cc1ccc(-n2nc3c(=O)n(CCCC(=O)NCc4ccco4)nc(C)c3c2C)cc1,3.3,i,i,i,i,64.0*
Cc1ccc(S(=O)(=O)N2CCC(C(=O)N[C@H](C(=O)NCc3ccco3)C(C)C)CC2)cc1,-8.4,i,i,i,i,-17.7
O=C(NCCOc1nc(N2CCOCC2)nc(N2CCOCC2)n1)Nc1ccc(Cl)cc1,-0.9,i,-14.6*,i,i,25.7
N#CC(c1cccc(Cl)c1)c1ccc2c(C(F)(F)F)cc(C(F)(F)F)nc2n1 (stereo not drawn),.,100*,-4.8*,i,i,11.7
CCOC(=O)c1c(NC(=O)/C=C/C(=O)O)sc(C)c1-c1ccc(C(C)(C)C)cc1,17.3,25*,i,i,i,32.2
CC(C)C(=O)N(c1ccc2oc(=O)sc2c1)S(=O)(=O)c1cccs1,-0.6,i,i,i,i,87.0*
CCc1ccc(NC(=O)CSc2nncn2-c2cccnc2)cc1,-8.7,i,i,i,i,23.7
S=c1[nH]nc(-c2ccncc2)n1/N=C/c1cn(-c2ccccc2)nc1-c1ccccc1,1.2,i,i,i,i,90.4*
C#CCOCCOCCOCCNc1nc(N2CCN(C(=O)CCCCCCCCCCNC(=O)[C@H]([C@@H](C)CC)n3cc(CCCCN=C(N)N)nn3)CC2)nc(N2CCN(C(=O)CCCCCCCCCCNC(=O)[C@H](CCCN=C(N)N)n3cc(C[C@@H](C)CC)nn3)CC2)n1,-8.5,25*,.,i,i,.
COc1ccccc1C(=O)N1CCN=C1SC,-7.1,i,i,i,i,0.2
Cc1cccc2c3c([nH]c12)CCN(C)C3,-8.6,i,i,i,-5.84*,28.4
COc1ccc(Br)cc1C1CC(=O)N2CN(Cc3ccccc3)CSC2=C1C#N (stereo not drawn),32.1*,i,i,i,i,23.9
COc1ccc(-c2c[n+]3c(n2-c2ccccc2)SCC3)cc1OC,-0.9,i,-29.4*,i,i,21.0
COC(=O)C1CCCCN1C(=O)c1cc(COc2cccc3cnccc23)on1 (stereo not drawn),-14.7,25*,i,i,i,46.2
CCOC(=O)c1ccc(NC(=S)N2CCC(O)CC2)cc1,0.0,i,i,i,i,-6.9
CC1(c2ccc(OC(F)F)cc2)NC(=O)N(CC(=O)Nc2ccc(OC(F)F)cc2)C1=O (stereo not drawn),8.6,i,-13.6*,i,i,44.9
CC(Oc1ccccc1)c1ccnc2nc(N3CCOCC3)nn12 (stereo not drawn),?,i,i,i,i,60.0*
CC(O)c1cccc(NC2=CC(=O)CC(C)(C)C2)c1 (stereo not drawn),-3.2,i,i,i,i,28.7
COc1ccc(-n2c(Cc3cccn3C)nnc2SCC(=O)Nc2ccccc2OC)cc1,6.0,i,i,i,i,2.1
SMILES,HDAC3 inhib,ANO1 block,TMEM16A act,CHT PAM,CHT block,PHOSPHO1 block
CC(=O)c1ccc(N2C(=O)C3C(C2=O)C(C(=O)c2ccc(Cl)cc2)N2CCCC32)cc1 (stereo not drawn),.,.,.,.,.,-65.2
Nc1nc(N)nc(-c2cc(C(F)(F)F)ccc2Cl)n1,27.8*,i,i,i,i,.
CC(=O)N1CCN(c2ccc(Oc3ccc([N+](=O)[O-])c(C(F)(F)F)c3)cc2)CC1,5.3,100*,i,i,i,15.0
O=c1[nH]cc(N=Cc2cc([N+](=O)[O-])ccc2O)c(=O)[nH]1,8.7,i,.,i,i,29.1
Cc1ccccc1Nc1nc(-c2sc(NC(=O)c3ccccc3)nc2C)cs1,3.3,i,.,i,i,69.4*
Cc1cc(C(=O)CSc2nnc(N)s2)c(C)n1Cc1ccco1,6.8,i,i,i,i,-10.2
C=CCCC(=O)Nc1nc(C)c(-c2csc(Nc3cc(Cl)ccc3OC)n2)s1,3.6,i,i,i,i,98.7*
Cc1ccc(CO/N=C\Cc2snc(Sc3ncc(C(F)(F)F)cc3Cl)c2C#N)cc1,-1.0,i,i,i,i,95.4*
Cc1cc(NO)nc(-c2ccc(Br)cc2)n1,1.0,i,i,i,i,95.8*
O=C(CSc1ncn[nH]1)c1ccc2c(c1)OCCO2,5.4,i,i,i,i,-3.3
CC(=O)N1CSCC1C(=O)NNS(=O)(=O)c1ccccc1 (stereo not drawn),4.2,i,i,i,i,-14.9
COc1ccc(Cl)cc1N1CCN(CCNC(=O)Nc2ccccc2C)CC1,9.7,i,i,i,i,7.1
CC(NC(=O)CSC(=S)N1CCCC1)c1ccc(S(N)(=O)=O)cc1 (stereo not drawn),-1.2,i,i,i,i,.
COc1ccc(-c2nc(N)nc(N)n2)c(O)c1,-11.6,.,i,.,.,.
COc1ccc(/C=C/C(=O)NCc2cn(C)nc2C)cc1COc1ccc(Cl)cc1Br,1.5,100*,i,i,i,1.4
Cn1c(C(=O)O)ccc1S(=O)(=O)N1CCCCCC1,3.7,i,i,i,i,35.7
Cc1cccc(N(Cc2cc3ccc(C)cc3[nH]c2=O)C(=O)c2ccco2)c1,-1.3,i,i,i,i,69.9*
Nc1cccc(Nc2nc(OC(C(F)(F)F)C(F)(F)F)nc(OC(C(F)(F)F)C(F)(F)F)n2)c1,49.3*,100*,i,i,i,40.7
CCn1c(NCc2ccc3c(c2)OCO3)nc2ccccc21,12.9,i,i,i,i,65.2*
